The list is not random: actives were taken first. Their share in the collection is about 2.8%.
PI5P4K alpha inh: blocks human PI5P4K alpha kinase activity | P48426 | PI5P4Kalpha enzyme, ADP-Glo luminescence, 60 min; active compounds read low | max response, % | 330,000 tested, 1.2% active; active = max response of -50% or lower; inconclusive = between -30% and -50%; inactive = -30% or higher; note: value at the top dose of about 77 µM
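Quantitative HTS of the MLSMR library against PI5P4Kalpha with substrate. ATP added last at 5 microM final; room temperature, 60 minutes. Remaining ATP depleted, ADP converted and read as luminescence.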
Pol kappa inh: blocks human DNA polymerase kappa activity; AID 588579; purified Pol kappa, fluorescent DNA synthesis assay, 10 min; 400,000 tested, 0.53% active; Q9UBT6; Potency, µM (doses to about 107 µM), hits mostly inhibitors
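Fluorescent qHTS in 1536-well format: enzyme (10 nM) and compound sat 15 min at room temperature before 50 nM substrate (final) was added. Signal taken at 0 and 10 min; no-enzyme buffer wells were negative controls.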
POLI inh: blocks human DNA polymerase iota activity. Pol iota fluorescent replication assay, 10 min. 390,000 tested, 1% active. Potency, µM (top dose mostly 115 µM), most hits filed as inhibitors. Q9UNA4
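Fluorescent replication assay read twice, at 0 min and 10 min after adding 50 nM (final) substrate. Enzyme (10 nM) and compounds were first incubated 15 min at room temperature; enzyme-free buffer wells were negative controls.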
WRN inhibitor: WRN helicase (human) inhibition | WRN helicase unwinding, fluorescent forked duplex, kinetic | Potency, µM (doses to about 114 µM), hits mostly inhibitors | 360,000 tested, 0.46% active | AID 651768; note: nearly all actives have a fitted effect of over 55% in size
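Kinetic fluorescence helicase assay: unwinding of a quenched forked DNA duplex (100 nM final) with 2 mM ATP final raises red fluorescence (525/598 nm). Compounds sat 15 min at room temperature with 20 nM WRN beforehand.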
Pol beta inh: inhibitors of human DNA polymerase beta. Pol beta primer extension/strand displacement, fluorescence kinetic. P06746. Potency, µM (titrated, usually from 114 µM), usual class: inhibitors. 340,000 tested, 1.3% active
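Enzyme-only controls used 10 nM Pol beta; buffer lacking enzyme served as negative control. Compound preincubated 15 min, then 50 nM substrate added; 0 and 10 min reads at room temperature.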
POLH inh: inhibitors of human DNA polymerase eta. Q9Y253. recombinant Pol eta, fluorescent DNA replication assay. Potency, µM (titrated, usually from 114 µM), most hits filed as inhibitors. 390,000 tested, 1.2% active. AID 588591
Target sequence (Q9Y253 whole entry, looked up): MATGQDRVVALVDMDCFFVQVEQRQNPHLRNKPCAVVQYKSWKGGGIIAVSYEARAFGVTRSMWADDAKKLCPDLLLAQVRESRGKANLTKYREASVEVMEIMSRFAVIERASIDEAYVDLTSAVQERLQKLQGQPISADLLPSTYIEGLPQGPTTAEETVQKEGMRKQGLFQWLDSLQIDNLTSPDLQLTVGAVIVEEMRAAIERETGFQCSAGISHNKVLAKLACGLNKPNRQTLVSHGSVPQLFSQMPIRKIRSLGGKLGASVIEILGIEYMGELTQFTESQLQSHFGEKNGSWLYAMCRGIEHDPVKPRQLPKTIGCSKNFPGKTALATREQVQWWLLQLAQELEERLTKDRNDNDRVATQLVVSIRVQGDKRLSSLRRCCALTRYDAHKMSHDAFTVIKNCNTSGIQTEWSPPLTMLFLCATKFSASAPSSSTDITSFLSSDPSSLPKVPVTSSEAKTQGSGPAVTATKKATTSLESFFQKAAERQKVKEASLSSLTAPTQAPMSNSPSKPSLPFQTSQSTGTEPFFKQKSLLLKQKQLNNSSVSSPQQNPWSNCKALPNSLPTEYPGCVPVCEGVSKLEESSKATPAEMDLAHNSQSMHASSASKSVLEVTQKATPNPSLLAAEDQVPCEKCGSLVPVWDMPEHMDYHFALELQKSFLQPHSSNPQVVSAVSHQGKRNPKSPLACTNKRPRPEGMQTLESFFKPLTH
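Pol eta at 10 nM preincubated with compounds 15 min at room temperature; reaction started with fluorescent substrate (50 nM final) and read kinetically at 0 and 10 min.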
Large screens that a line does not name were inactive. Unless noted, calls come from the whole dose curve; as a rule, active = well fitted curve in the direction sought with a large enough effect; inconclusive = small, poorly fitted or top-dose-only effect, or another doubt; inactive = no such curve, though single readings can be large; an effect the other way counts as inactive or inconclusive.

Cc1c(Cl)cccc1-c1ccc(/C=N/n2cnnc2)o1	none
CC(NC(=O)CNC(=O)c1ccco1)c1ccccc1 (stereo unspecified)	none
O=C(COc1ccccc1/C=C1\SC(=O)NC1=O)Nc1ccccc1	PI5P4K alpha inh inconclusive, POLI inh inconclusive, WRN inhibitor inconclusive, POLH inh 18µM
Cc1ccc(N2CC(C(=O)Nc3ccc(S(=O)(=O)NCC4CCCO4)cc3)CC2=O)cc1 (stereo unspecified)	POLI inh inconclusive, Pol beta inh 56µM
COC(=O)C1CCN(C(=O)COC(=O)CSc2ccc(C(N)=O)cc2[N+](=O)[O-])CC1	none (no result: Pol beta inh)
O=C(OCC(=O)c1ccc(Cl)s1)c1cnccn1	PI5P4K alpha inh -52, POLI inh inconclusive, Pol beta inh inconclusive, POLH inh inconclusive
N=C(C[C@@H](O)COc1ccccc1-c1ccccc1)N1CCCCC1	none (no result: PI5P4K alpha inh, POLI inh, WRN inhibitor, Pol beta inh, POLH inh)
CN1C(=O)C(Cl)(Cl)C(=O)c2ccccc21	PI5P4K alpha inh -89, POLI inh inconclusive, WRN inhibitor inconclusive
Cc1nc(NCc2ccco2)c2c(C)c(C)sc2n1	none (no result: PI5P4K alpha inh)
Fc1ccc(C2=Nc3cccc4cccc(c34)N2)cc1	none
O=C(COC(=O)c1c[nH]c(=O)[nH]c1=O)NCc1ccccc1	none
O=C(NCCn1cc(SCc2ccccc2)c2ccccc21)c1cccs1	Pol kappa inh inconclusive, POLI inh 89.1µM (no result: PI5P4K alpha inh, WRN inhibitor)
O=C(O)c1ccc(N/N=C/c2ccc(-c3cccc(Cl)c3)o2)cc1	POLI inh inconclusive, Pol beta inh inconclusive, POLH inh 79µM
O=C(COC(=O)c1ccc(Br)o1)Nc1ncc(Cl)cc1Cl	PI5P4K alpha inh inconclusive, POLI inh inconclusive, Pol beta inh inconclusive, POLH inh inconclusive
CCCN(CCC)Cc1c(C(=O)N/N=C/c2c[nH]c3ccccc23)nnn1-c1nonc1N	PI5P4K alpha inh -63
COc1ccc(CCNC(=O)c2nnn(CC(=O)Nc3ccccc3C)c2N)cc1OC	POLI inh inconclusive, Pol beta inh 20µM, POLH inh inconclusive
COc1cccc(CC2(CO)CCCN(Cc3sc(N4CCCC4)nc3Cl)C2)c1 (stereo unspecified)	none
Cc1sc2ncn(CC(=O)NCc3ccco3)c(=O)c2c1-c1ccc(F)cc1	PI5P4K alpha inh inconclusive, Pol beta inh inconclusive, POLH inh 79µM
CCOCCCNC(=O)C(=O)Nc1c2c(nn1-c1ccc(OC)cc1)CSC2	none (no result: PI5P4K alpha inh, WRN inhibitor)
C/C(=N\NC(=O)c1c[nH]c2ccccc12)c1ccccn1	none
CCOCc1c(C(=O)OCC(=O)Nc2ccc(C)c(S(=O)(=O)N(C)C)c2)oc2ccccc12	none
O=C(NCCc1ccc(Cl)cc1)c1ccc(Cn2c(=O)c3cccn3c3cccnc32)cc1	POLI inh inconclusive, Pol beta inh 11µM, POLH inh inconclusive (no result: PI5P4K alpha inh, WRN inhibitor)
Nc1nc(N)c2[nH]c(=S)[nH]c2n1	PI5P4K alpha inh -52, POLI inh inconclusive (no result: Pol beta inh)
Cc1cccc(NC(=O)CNC(=O)COc2cccnc2[N+](=O)[O-])c1C	none (no result: Pol beta inh)
COc1cc(C(=O)NNC(=O)c2ccc(NC(C)=O)cc2)cc(OC)c1OC	none
CN(C)c1ccc(-c2nc(-c3cccs3)c(-c3cccs3)[nH]2)cc1	none (no result: PI5P4K alpha inh, WRN inhibitor)
Cc1cc(C)nc(N/N=C/c2ccccc2OCC(=O)O)n1	POLH inh 28µM
O=C(NCc1cccnc1)c1ccc(-c2cc3ccccc3oc2=O)cc1	POLI inh 79.4µM, Pol beta inh inconclusive
O=C(NC(=S)Nn1cnnc1)c1ccccc1Cl	none
CNS(=O)(=O)c1cccc(C(=O)OCC(=O)c2ccc[nH]2)c1	PI5P4K alpha inh -62, POLI inh 40µM, POLH inh 45µM (no result: Pol beta inh)
CCN(CC)c1cc(C)c2cc(NC(=O)c3ccc(OC)c(OC)c3)ccc2n1	Pol kappa inh inconclusive, POLI inh inconclusive, Pol beta inh 12.6µM (no result: PI5P4K alpha inh, WRN inhibitor)
COC(=O)CNC(=O)CN1C(=O)N(c2ccc(Cl)cc2)C(N(O)C(=O)Nc2ccc(Cl)cc2)C1(C)C (stereo unspecified)	none
CN(/C=C/C(=C/C=[N+](C)c1ccccc1)OCCCS(=O)(=O)[O-])c1ccccc1	Pol kappa inh inconclusive, POLI inh inconclusive, Pol beta inh 28.2µM, POLH inh inconclusive
COc1ccc(C(=O)COC(=O)c2cc(C)no2)c(OC)c1	PI5P4K alpha inh inconclusive, POLI inh 50.1µM, POLH inh inconclusive (no result: Pol beta inh)
